The list is not random: actives were taken first. Their share in the collection is about 19%.
IL-1B inflam inh = inhibitors of inflammasome signaling (IL-1 beta secretion); THP-1 LPS/ATP IL-1B secretion, AlphaLISA, 16 h; hits give low values; activity change, % at 57.5 µM; actives 4.7% (n = 360,000); in the data active means activity change below about -50%; inconclusive means mostly about -30% to -49%
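Secreted IL-1B measured by AlphaLISA bead assay after 16 h compound exposure of THP-1 cells; compounds (final up to 57.5 uM) added 1 h before LPS (250 ng/mL) and ATP (1.25 mM) stimulation; lower signal means less secretion.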
DT40 TDP1 CPT = DT40-hTDP1 cell growth loss with CPT. chicken DT40 Tdp1-/-;hTDP1 cells + 20 nM CPT, ATP luminescence, 48 h. Potency, µM (titrated, usually from 46.2 µM), inactives show at the highest dose activity change, negative = growth inhibition, most hits filed as inhibitors. actives 12% (n = 420,000). AID 686979; further: potency means the concentration at half of the fitted maximal effect; nearly all actives have a fitted effect of over 55% in size
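Cell growth measured by CellTiter-Glo luminescence after a minimum 48 h, 37 C compound exposure with 20 nM CPT in Tdp1-knockout DT40 cells stably expressing hTDP1, seeded 400/well; qHTS titration format.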
HT1080 IDH1KD tx = kills HT-1080 cells with IDH1 knockdown; AID 686971; HT-1080 IDH1 knockdown viability, ATP luminescence, 48 h; actives 2% (n = 360,000); Potency, µM (highest dose often 46.1 µM), without a hit: top-dose activity, negative = toxicity, actives largely listed as cytotoxic;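 further: potency means the concentration at half of the fitted maximal effect; 0% = DMSO wells and -100% = cell-free medium wells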
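Luminescent ATP read-out (CellTiter-Glo, 10 min at room temperature) after 48 h compound exposure at 37 °C gave viability of IDH1-knockdown HT-1080 cells. Activity was normalised to DMSO and cell-free wells, then fitted as concentration-response curves.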
DT40 TDP1 no CPT = qHTS for Inhibitors of human tyrosyl-DNA phosphodiesterase 1 (TDP1): qHTS in cells in absence of CPT; DT40 Tdp1-/- hTDP1 cells, no CPT, ATP luminescence, 48 h; Potency, µM (series often up to 46.2 µM), for the others: at the highest dose activity change, negative = growth inhibition, actives largely listed as inhibitors; actives 15% (n = 420,000); AID 686978, 2013; further: potency means the concentration at half of the fitted maximal effect; nearly all actives have a fitted effect of over 55% in size
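DT40 Tdp1-/-;hTDP1 cells, no CPT (DMSO vehicle only), 400 cells/well; compounds pin-transferred; ≥48 hr, 37 °C; CellTiter-Glo 30 min RT dark, luminescence read.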
HT1080NT lethal = kills 2HG-producing HT-1080-NT fibrosarcoma cells. HT-1080-NT fibrosarcoma viability, CellTiter-Glo ATP luminescence, 48 h. Potency, µM (top dose mostly 46.1 µM), for the others: at the highest dose activity, negative = less viability, actives largely listed as cytotoxic. actives 1.6% (n = 360,000). AID 686970;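 further: NT is the 2HG producing partner of a matched IDH1 knockdown line; potency means the concentration at half of the fitted maximal effect; 0% = DMSO-treated cells and -100% = media-only wells without cells; nearly all actives have a fitted effect of over 55% in size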
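750 cells/well, RPMI + 5% FBS; 2 h settle, compound pin-transfer, 48 h at 37 degrees C. CellTiter-Glo 10 min RT, luminescence. Normalized to DMSO and media-only wells.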
* hit, by the source's call; [ ] = remark or other dose. Unless noted, the call rests on the fitted dose curve; in most records, active means well fitted curve in the direction sought with a large enough effect; inconclusive means small, poorly fitted or top-dose-only effect, or another doubt; inactive means no such curve, though single readings can be large; an effect the other way counts as inactive or inconclusive. Unless noted, on the % scale 0 is the no-effect control and ±100 the full control effect.

COc1ccc(-c2csc3ncnc(N4CCN(c5cccc(C)c5C)CC4)c23)cc1 was read as IL-1B inflam inh 11, DT40 TDP1 CPT 15µM*, HT1080 IDH1KD tx inconclusive, DT40 TDP1 no CPT inconclusive and HT1080NT lethal -1%.
O=[N+]([O-])c1ccc(N2CCN(c3ccccc3O)CC2)cc1 was read as IL-1B inflam inh -76*, DT40 TDP1 CPT 5%, HT1080 IDH1KD tx 11%, DT40 TDP1 no CPT -13% and HT1080NT lethal 6%.
`COCCNS(=O)(=O)c1cc2[nH]c3c(c2cc1C)C(=O)CC(C)(C)C3` gave IL-1B inflam inh -9, DT40 TDP1 CPT -1%, HT1080 IDH1KD tx 3%, DT40 TDP1 no CPT inconclusive and HT1080NT lethal 0%.
CCCCN(CCCNC(=O)CN1N=C(c2ccc(C)cc2)CCC1=O)c1ccccc1 was read as DT40 TDP1 CPT inconclusive and DT40 TDP1 no CPT 15µM*.
`COc1cc(NC(=O)Nc2ccccc2OC)c(OC)cc1NC(=O)CN1CCCCC1` gave IL-1B inflam inh -4, DT40 TDP1 CPT inconclusive, HT1080 IDH1KD tx -15%, DT40 TDP1 no CPT inconclusive and HT1080NT lethal -14%.
Screening CCOc1cc(Br)c(C=O)cc1OCC returned IL-1B inflam inh 84, DT40 TDP1 CPT 5.2µM*, HT1080 IDH1KD tx 33µM*, DT40 TDP1 no CPT 6.5µM* and HT1080NT lethal 26µM*.
For CCOc1ccc(CCN2C(=O)C(=O)N([C@@H](CC(C)C)CN3CCC[C@H]3CN3C(=O)C(=O)NC[C@@H]3Cc3ccccc3)C[C@@H]2Cc2ccccc2)cc1 the results were IL-1B inflam inh inconclusive, DT40 TDP1 CPT 16µM*, HT1080 IDH1KD tx inconclusive, DT40 TDP1 no CPT 16µM* and HT1080NT lethal inconclusive.
`NS(=O)(=O)c1ccc(CCNc2ccnc3cc(Cl)ccc23)cc1` gave IL-1B inflam inh 2, DT40 TDP1 CPT inconclusive, HT1080 IDH1KD tx -15%, DT40 TDP1 no CPT 15µM* and HT1080NT lethal -4%.
For COC(=O)c1ccc(NC(=O)CC2C(=O)N(c3ccccc3)C(=O)N2Cc2ccco2)cc1 (stereo not given) the results were DT40 TDP1 CPT inconclusive and DT40 TDP1 no CPT -40%.
Cc1cc(-c2ccc(C)c(S(=O)(=O)NCCc3ccco3)c2)on1 was read as IL-1B inflam inh -10, DT40 TDP1 CPT -28%, HT1080 IDH1KD tx -9%, DT40 TDP1 no CPT inconclusive and HT1080NT lethal -17%.
O=C(CSc1nnc(COc2cccc3cccnc23)o1)N1CCc2ccccc21 was read as IL-1B inflam inh 20, DT40 TDP1 CPT 2.1µM*, HT1080 IDH1KD tx 1.3µM*, DT40 TDP1 no CPT 2.3µM* and HT1080NT lethal 2.2µM*.
COc1ccc(NC(=O)CN2CCCN(Cc3ccc(Cl)cc3)S2(=O)=O)cc1Cl was read as DT40 TDP1 CPT 12µM* and DT40 TDP1 no CPT 10µM*.
`COc1ccccc1CCNC(C)CCc1ccc(O)cc1` (stereo not given) gave IL-1B inflam inh -3, DT40 TDP1 CPT inconclusive, HT1080 IDH1KD tx -1%, DT40 TDP1 no CPT -20% and HT1080NT lethal 5%.
`Cc1cc(Nc2ccccc2)n(-c2ccc(Br)cc2)n1` gave IL-1B inflam inh 2, DT40 TDP1 CPT 18µM*, HT1080 IDH1KD tx inconclusive, DT40 TDP1 no CPT inconclusive and HT1080NT lethal inconclusive.
Screening CCC(CC)C(=O)Nc1ccc(Nc2ccccc2)cc1 returned IL-1B inflam inh 4, DT40 TDP1 CPT inconclusive, HT1080 IDH1KD tx 6%, DT40 TDP1 no CPT inconclusive and HT1080NT lethal 10%.
Screening CN(CC(=O)Nc1cccc(F)c1)CC(=O)NC(c1ccccc1)c1ccccc1 returned IL-1B inflam inh -20, DT40 TDP1 CPT 23µM*, HT1080 IDH1KD tx -15%, DT40 TDP1 no CPT inconclusive and HT1080NT lethal -8%.
CC(C)(C)OC(=O)[C@H](Cc1ccccc1)NC(=O)c1nc[nH]c1C(=O)NCCCCCN was read as IL-1B inflam inh 20, DT40 TDP1 CPT -21%, HT1080 IDH1KD tx -2%, DT40 TDP1 no CPT inconclusive and HT1080NT lethal 0%.
